From PubChem BioAssay (Tox21) come the findings set out here.

Where “and” joins values, the source holds several entries; their conditions need not be identical. Identical values can stand only once. Inconclusive results are not listed. Where a call stands in place of a potency, no number is given. Some compounds were tested as several samples or in several runs, with calls that do not always agree. Calls of active or inactive are those of the source. Calls come from the whole dose curve; as a rule, active = well fitted curve in the direction sought with a large enough effect in the repeat runs; inconclusive = weak or mixed curves; inactive = no such curve, though single readings can be large; an effect the other way counts as inactive or inconclusive.
Note: nearly all actives have a fitted effect of over 50% in size.
Potency is the fitted concentration of half-maximal effect.

Sequence of Voltage-gated inwardly rectifying potassium channel KCNH2 (Homo sapiens) (Q12809 whole entry, looked up): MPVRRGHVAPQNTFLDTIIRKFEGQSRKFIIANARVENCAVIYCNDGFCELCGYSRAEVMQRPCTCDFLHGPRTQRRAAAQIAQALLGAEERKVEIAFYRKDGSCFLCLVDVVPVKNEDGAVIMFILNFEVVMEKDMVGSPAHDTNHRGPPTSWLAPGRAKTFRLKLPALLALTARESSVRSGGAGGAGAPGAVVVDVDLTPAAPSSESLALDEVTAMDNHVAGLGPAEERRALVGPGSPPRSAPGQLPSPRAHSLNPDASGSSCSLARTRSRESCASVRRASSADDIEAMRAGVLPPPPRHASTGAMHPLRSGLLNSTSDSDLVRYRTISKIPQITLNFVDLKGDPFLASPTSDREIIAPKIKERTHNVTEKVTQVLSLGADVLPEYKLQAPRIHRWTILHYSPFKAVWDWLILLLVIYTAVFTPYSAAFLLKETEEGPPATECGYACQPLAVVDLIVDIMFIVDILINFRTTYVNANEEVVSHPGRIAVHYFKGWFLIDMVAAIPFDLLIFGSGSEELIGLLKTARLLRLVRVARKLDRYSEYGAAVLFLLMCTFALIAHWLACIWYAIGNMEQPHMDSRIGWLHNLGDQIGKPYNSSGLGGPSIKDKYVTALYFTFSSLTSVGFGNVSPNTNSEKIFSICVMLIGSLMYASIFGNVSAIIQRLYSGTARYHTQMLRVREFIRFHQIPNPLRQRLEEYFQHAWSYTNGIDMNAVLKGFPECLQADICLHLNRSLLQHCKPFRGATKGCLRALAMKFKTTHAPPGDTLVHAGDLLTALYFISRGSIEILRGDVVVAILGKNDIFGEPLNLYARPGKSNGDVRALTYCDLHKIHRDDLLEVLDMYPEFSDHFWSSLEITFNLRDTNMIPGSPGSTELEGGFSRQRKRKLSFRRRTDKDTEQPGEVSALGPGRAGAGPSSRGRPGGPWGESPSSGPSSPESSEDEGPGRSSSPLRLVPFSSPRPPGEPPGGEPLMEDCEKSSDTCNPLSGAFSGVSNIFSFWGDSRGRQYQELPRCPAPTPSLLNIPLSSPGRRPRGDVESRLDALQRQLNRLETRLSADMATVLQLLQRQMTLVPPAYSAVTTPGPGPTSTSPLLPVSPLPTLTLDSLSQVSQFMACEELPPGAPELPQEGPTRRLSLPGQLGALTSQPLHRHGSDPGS
Sequence of Cytochrome P450 1A2 (Homo sapiens) (P05177 whole entry, looked up): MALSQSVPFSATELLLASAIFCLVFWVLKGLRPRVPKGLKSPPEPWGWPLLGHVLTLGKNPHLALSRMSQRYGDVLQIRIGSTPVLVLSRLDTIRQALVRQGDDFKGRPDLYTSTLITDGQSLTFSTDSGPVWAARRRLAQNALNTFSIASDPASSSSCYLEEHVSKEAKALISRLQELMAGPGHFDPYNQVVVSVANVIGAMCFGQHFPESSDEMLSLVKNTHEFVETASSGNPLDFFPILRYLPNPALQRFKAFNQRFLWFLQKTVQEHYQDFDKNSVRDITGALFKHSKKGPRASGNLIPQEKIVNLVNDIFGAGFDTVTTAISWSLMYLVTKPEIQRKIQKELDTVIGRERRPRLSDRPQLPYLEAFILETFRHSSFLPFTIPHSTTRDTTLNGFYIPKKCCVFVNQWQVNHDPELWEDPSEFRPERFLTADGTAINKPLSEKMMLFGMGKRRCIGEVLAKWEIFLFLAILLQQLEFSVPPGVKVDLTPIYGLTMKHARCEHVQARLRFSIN

One test deals with Cytochrome P450 1A2 (Homo sapiens) (UniProt P05177). As to the kind of experiment: Cytochrome P450 Family 1 Subfamily A Member 2 (CYP1A2) small molecule antagonists: luciferase reporter qHTS assay (AID 1671199). The conditions noted are these: P450-Glo CYP1A2 enzyme, luciferin luminescence, 1 h; series mostly up to 53 µM. The procedure, abridged:
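Inhibition of CYP1A2 conversion of proluciferin to luciferin, detected by luminescence. Reaction run 1 h at room temperature with NADPH regeneration after brief compound preincubation.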
A general note: Reporter assays use an easily measured gene product as a stand-in for the process of interest.
`CC(C)(C)c1ccc(O)c(C(C)(C)C)c1`: the Potency was 35.4 µM (active) and 56.4 µM (active).
Same read-out and setting: the value for `NC(=Nc1ccccc1)Nc1ccccc1` was 50.2 µM (active) and inactive.
For `Nc1nc(=S)c2[nH]cnc2[nH]1`, the Potency was 30.9 µM (active) and 35.6 µM (active).
Same read-out and setting: the value for `COc1ccc(Cc2cnc(N)nc2N)cc1OC` was “inactive”.
Consider `Nc1cc(Cl)c(-c2cc(Cl)c(N)cc2Cl)cc1Cl`, for which the Potency is 11.2 µM (active) and 12.6 µM (active).
The same measure, in the same setting: for `[Cl][In]([Cl])[Cl]` the value was 37.7 µM (active); for `O=Nc1ccc(Nc2ccccc2)cc1`, 16 µM (active) and 28.3 µM (active); for `CCn1cc(C(=O)O)c(=O)c2cc(F)c(N3CCNC(C)C3)c(F)c21` (stereo not drawn), “inactive”.
As for `CCN1CCCC1CNC(=O)c1cc(S(=O)(=O)CC)c(N)cc1OC` (stereo not drawn), the Potency entry was “inactive”.
On the same count and under the same terms, the value for `CC1COC(=O)O1` (stereo not drawn) was “inactive”; that for `NC(N)=Nc1nc(CSCC/C(N)=N/S(N)(=O)=O)cs1` was “inactive”; that for `C#CC(C)(CC)OC(=O)c1ccccc1C(=O)O` (stereo not drawn) was “inactive”.
As for `CCC(=O)/C=C/C1C(C)=CCCC1(C)C` (stereo not drawn), the Potency entry was “inactive and 25.2 µM (active)”.

Another test has as its target Voltage-gated inwardly rectifying potassium channel KCNH2 (Homo sapiens) (UniProt Q12809). As to the kind of experiment: Human Ether-a-go-go-Related Gene (hERG) channel small molecule antagonists: fluorescence cell-based qHTS assay (AID 1671200). The following applies: hERG-U2OS cells, FluxOR thallium flux fluorescence; series mostly up to 76.8 µM. The procedure, abridged:
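Channel function was assessed by thallium flux. Cells seeded the previous day and kept at 37 C took up FluxOR II dye over 1 h in the dark at room temperature, then sat another 10 min before stimulation.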
For orientation: The hERG channel carries a current that helps repolarise heart muscle cells.
On to `O=C(O)c1cc(Cl)cc(Cl)c1`, for which the Potency result is “inactive”.
The same measure, in the same setting: for `C=CC(=O)OCCCCCCCC` the value was “inactive”; for `CN(C)c1ccc2nc3ccc(=[N+](C)C)cc-3sc2c1`, “inactive”.
The same measure, in the same setting: the value for `c1ccc2c(c1)CCCC2C1=NCCN1` (stereo not drawn) was “inactive”; that for `CC[C@]1(O)C[C@@H]2CN(CCc3c([nH]c4ccccc34)[C@@](C(=O)OC)(c3cc4c(cc3OC)N(C)[C@H]3[C@@](O)(C(=O)OC)[C@H](OC(C)=O)[C@]5(CC)C=CCN6CC[C@]43[C@@H]65)C2)C1` was “inactive”.
Regarding `CC(=O)C1=C(C)[C@@H]2C[C@@]3(C1)[C@H](C)CC[C@H]3C2(C)C`, the Potency was 24.5 µM (active).
Still for that read-out and setting: for `Clc1ccc2c(c1)C(N1CCNCC1)=Nc1ccccc1O2` the value was 43.6 µM (active) and 19 µM (active); for `Cc1cccc([N+](=O)[O-])c1C(=O)O`, “inactive”; for `CC(C)(C)NC(=O)[C@@H]1CN(Cc2cccnc2)CCN1C[C@@H](O)C[C@@H](Cc1ccccc1)C(=O)N[C@H]1c2ccccc2C[C@H]1O`, “inactive”.
As to `O=c1n(CC2CO2)c(=O)n(CC2CO2)c(=O)n1CC1CO1` (stereo not drawn), the Potency entry is “inactive”.
Consider `COc1ccc(Cc2cnc(N)nc2N)cc1OC`, for which the Potency entry is “inactive”.
Same read-out and setting: for `NC12CC3CC(CC(C3)C1)C2` the value was “inactive”; for `CCCN[C@H]1CCc2nc(N)sc2C1`, “inactive”.
The same measure, in the same setting: for `Nc1cc(Cl)c(-c2cc(Cl)c(N)cc2Cl)cc1Cl` the value was “inactive”; for `O=Cc1ccc(Cl)cc1`, “inactive”; for `[Cl][In]([Cl])[Cl]`, “inactive”.
Still for that read-out and setting: for `CC(C)CCOCc1ccccc1` the value was “inactive”.
Turning to `CO[Si](OC)(OC)c1ccccc1`, the Potency result is “inactive”.
Regarding `O=Nc1ccc(Nc2ccccc2)cc1`, the Potency entry is “inactive”.
The same measure, in the same setting: for `O=C(O)CP(=O)(O)O` the value was “inactive”; for `Cc1cccc2n[nH]nc12`, “inactive”.
Consider `O=C(OCc1ccccc1)c1ccc(O)cc1`, for which the Potency result is “inactive”.
Same read-out and setting: the value for `O=C(O)c1cccc(C(=O)O)c1` was “inactive”.
The same measure, in the same setting: the value for `CC1COC(=O)O1` (stereo not drawn) was “inactive”; that for `CC[C@@H](N)CO` was “inactive”; that for `C#CC(C)(CC)OC(=O)c1ccccc1C(=O)O` (stereo not drawn) was “inactive”.
For `CCCCN(CCO)CCCC`, the Potency entry is “inactive”.
The same measure, in the same setting: for `Nc1ccc(O)cc1` the value was “inactive”; for `CCC(=O)/C=C/C1C(C)=CCCC1(C)C` (stereo not drawn), “inactive”; for `CC(N)=O`, “inactive”.
